Values joined by “and” are separate entries in the source; they are usually repeats but may differ in a detail not shown here. Identical values can stand only once. Inconclusive results are not listed. Active and inactive are the calls of the source. Cut-off read from the data, not from the text of the source, unless noted: active = inhibition above about 80%; inactive = the rest.
Experiments:
[1] = growth inhibition of DIPG glioma cells, dose response, cell-based, JHH-DIPG-1, MIPE4.0, CellTiter-Glo, qHTS (AID 1347062; cut-off not given, nearly all actives have AC50 up to about 27 µM); conditions: JHH-DIPG-1 viability, CellTiter-Glo ATP luminescence
[2] = growth inhibition of DIPG glioma cells, dose response, cell-based, SU-DIPG-IV, MIPE4.0, CellTiter-Glo, qHTS (AID 1347063; cut-off not given, nearly all actives have AC50 up to about 30 µM;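 note: compound exposure lasted 48 hours before the viability readout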); conditions: SU-DIPG-IV viability, CellTiter-Glo ATP luminescence
[3] = viability loss in pontine glioma line – cell-based, SU-DIPG-XXV, MIPE5.0, CellTiter-Glo, qHTS, dose response (AID 1347065; cut-off not given, nearly all actives have AC50 up to about 26 µM;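 note: cells exposed to compound for 48 hours before ATP readout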); conditions: CellTiter-Glo ATP luminescence
[4] = SU-DIPG-VI glioma cell viability, MIPE4.0 library, CellTiter-Glo luminescence, qHTS (AID 1347066; cut-off not given, nearly all actives have AC50 up to about 30 µM;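 note: cells exposed to compound for 48 hours before readout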); conditions: CellTiter-Glo ATP luminescence
[5] = JHH-DIPG-1 glioma cell viability, MIPE5.0 library, CellTiter-Glo luminescence, qHTS (AID 1347067; cut-off not given, nearly all actives have AC50 up to about 26 µM;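 note: cells exposed to compound for 48 hours before readout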); conditions: JHH-DIPG-1 glioma viability, CellTiter-Glo ATP luminescence
[6] = SU-DIPG-XXV glioma cell viability, MIPE5.0 library, qHTS (AID 1347068; cut-off not given, nearly all actives have IC50 up to about 30 µM;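 for IC50: cells exposed to compound for 48 hours before viability readout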)
[7] = target: Mitogen-activated protein kinase 7 (Homo sapiens) (UniProt Q13164); experiment: ERK5 transactivation activators in reporter cells, primary screen, cell-based, HTS (AID 1508626;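 active = luciferase signal above three times the same-plate solvent-only control wells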;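 note: luciferase driven by Gal4-ERK5 fusion binding five Gal4 sites before minimal TATA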); conditions: HeLa Gal4-ERK5 transactivation, 18 h, at 5 µM, stronger effect = higher value
Chain of Mitogen-activated protein kinase 7 (Homo sapiens) (Q13164 whole entry, looked up, the tested form may be a part): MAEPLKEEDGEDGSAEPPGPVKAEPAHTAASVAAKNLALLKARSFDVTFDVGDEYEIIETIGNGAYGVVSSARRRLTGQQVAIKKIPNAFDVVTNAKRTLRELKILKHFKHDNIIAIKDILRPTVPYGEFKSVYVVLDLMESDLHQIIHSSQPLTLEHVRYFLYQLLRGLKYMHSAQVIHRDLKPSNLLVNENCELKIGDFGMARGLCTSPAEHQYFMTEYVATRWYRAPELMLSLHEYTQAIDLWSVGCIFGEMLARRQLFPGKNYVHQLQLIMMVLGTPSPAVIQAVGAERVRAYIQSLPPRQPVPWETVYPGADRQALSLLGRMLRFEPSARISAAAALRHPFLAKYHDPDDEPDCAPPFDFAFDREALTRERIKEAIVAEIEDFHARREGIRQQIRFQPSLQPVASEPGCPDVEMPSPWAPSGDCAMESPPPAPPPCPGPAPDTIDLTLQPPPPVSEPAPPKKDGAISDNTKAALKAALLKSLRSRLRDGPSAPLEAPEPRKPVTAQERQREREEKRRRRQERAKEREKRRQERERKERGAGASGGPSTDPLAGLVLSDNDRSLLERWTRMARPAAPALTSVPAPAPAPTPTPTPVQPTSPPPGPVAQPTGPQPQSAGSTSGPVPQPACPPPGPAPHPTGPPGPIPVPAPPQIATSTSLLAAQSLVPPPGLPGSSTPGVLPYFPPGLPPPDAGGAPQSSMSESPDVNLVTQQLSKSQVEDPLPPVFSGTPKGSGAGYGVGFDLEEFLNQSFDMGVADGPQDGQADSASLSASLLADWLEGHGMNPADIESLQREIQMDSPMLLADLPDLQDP

[8] = viability rescue of complex I mutant cybrids, primary screen, cell-based, galactose medium, ATP luminescence (AID 1645843;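 active = z-score of at least 1.8 in each of two replicates, scored against plate mean and spread of sample wells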;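 note: positive z means more ATP and so rescue of galactose-driven cybrid death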); conditions: complex I mutant cybrid cells, 72 h, stronger effect = higher value
[9] = growth inhibition of DIPG glioma cells, dose response, cell-based, SU-DIPG-XIII, MIPE5.0, CellTiter-Glo, qHTS (AID 1347064; cut-off not given, nearly all actives have AC50 up to about 23 µM;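 for AC50: cells exposed to compound for 48 hours before the viability read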); conditions: SU-DIPG-XIII viability, CellTiter-Glo ATP luminescence
[10] = LFS_MB_1R medulloblastoma cell growth inhibition, synergistic combos for chromothripsis tumors, cisplatin or BGB combos (AID 1671452); conditions: LFS_MB_1R medulloblastoma cells, stronger effect = higher value;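 note: cells exposed for 96 hours before readout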
[11] = CRL2098 osteosarcoma cell growth inhibition, synergistic combos for chromothripsis tumors, BGB or cisplatin IC20 combos (AID 1671454); conditions: CRL2098 osteosarcoma cells, drug combinations, stronger effect = higher value;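 note: cells exposed for 96 h before readout; 0% = vehicle DMSO and 100% = killing by high DMSO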
[12] = HD-MB03 medulloblastoma cell growth inhibition, synergistic combos for chromothripsis tumors, BGB or cisplatin IC20 combos (AID 1671455; in the data active = inhibition above about 83%;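 note: 0% = vehicle DMSO and 100% = high DMSO as cytotoxic control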); conditions: HD-MB03 medulloblastoma cells, stronger effect = higher value
[13] = UWB1.289 ovarian carcinoma cell growth inhibition, synergistic combos for chromothripsis tumors, BGB or cisplatin combos (AID 1671456); conditions: UWB1.289 ovarian carcinoma cells, stronger effect = higher value;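 note: cells exposed to compound for four days; 0% = vehicle DMSO and 100% = killing by high DMSO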
[14] = LFS_MB_2R medulloblastoma cell growth inhibition, synergistic combos for chromothripsis tumors, cisplatin combos (AID 1671457); conditions: LFS_MB_2R medulloblastoma cells, stronger effect = higher value;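 note: cells exposed to compound for four days before readout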
[15] = UWB1.289_BRCA1 ovarian cancer growth, cell-based, BGB or cisplatin combinations (AID 1671459); conditions: UWB1.289 BRCA1 ovarian carcinoma, drug combinations, stronger effect = higher value
[16] = human astrocyte viability loss, single and combined drugs, cytotoxicity control for chromothriptic childhood tumor combination screen, cell-based, BGB or cisplatin IC20 combos (AID 1671460); conditions: Human astrocytes, drug combinations, stronger effect = higher value;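 note: cells exposed to compounds for 96 hours before viability readout; 0% = vehicle and 100% = killing control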
[17] = growth inhibition of BT084 medulloblastoma cells, cell-based, ICGC_MB145, cisplatin and BGB IC40 combos (AID 1671461); conditions: drug combinations, stronger effect = higher value;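 note: cells exposed to drugs for 96 hours; 0% = vehicle DMSO and 100% = high DMSO full killing control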
[18] = growth inhibition of RCMB18 medulloblastoma cells, cell-based, cisplatin and BGB IC40 combos (AID 1671462); conditions: stronger effect = higher value;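 note: cells exposed to compound for four days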
[19] = growth inhibition of CRL1545 osteosarcoma cells, cell-based, cisplatin and BGB IC20 combos (AID 1671464); conditions: stronger effect = higher value;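 note: cells exposed to compound for 96 hours before readout; 0% = vehicle DMSO and 100% = high DMSO killing control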
[20] = modifiers of HSF1 nuclear foci, imaging, Selleck Cancer Library (AID 1347162; in the data active = plate-normalised HSF1 focus index below about 0.46); conditions: human cells, at 10 µM; SSMD: measured here: HSF1 foci SSMD mean; cell count: measured here: cell number; plate-normalised HSF1 focus index: stronger effect = lower value
[21] = measured here: combination with BGB IC40, at 0.05 µM
[22] = measured here: combination with cisplatin, at 0.5 µM
[23] = measured here: combination with cisplatin, at 5 µM
[24] = measured here: combination with BGB at IC20, at 0.5 µM
[25] = measured here: combination with cisplatin at IC20, at 0.5 µM
[26] = measured here: combo with BGB at IC20, at 0.5 µM
[27] = measured here: combo with cisplatin at IC20, at 0.5 µM
[28] = measured here: inhibition with BGB combination, at 0.05 µM
[29] = measured here: inhibition with cisplatin combination, at 0.05 µM
[30] = BGB combination, concentration series, at 5 µM
[31] = cisplatin combination, concentration series, at 5 µM
[32] = measured here: combo with BGB IC20, at 0.5 µM
[33] = measured here: combo with cisplatin IC20, at 0.5 µM
[34] = cisplatin combination, at 0.5 µM
[35] = measured here: BGB IC40 combination 0.05 uM, at 0.05 µM
[36] = measured here: BGB IC40 combination, at 0.05 µM
[37] = measured here: with BGB IC20 combination, at 0.5 µM
[38] = measured here: with cisplatin IC20 combination, at 0.5 µM

In the case of OC(CCN1CCCCC1)(c1ccccc1)C1CC2C=CC1C2 (configuration not stated), the outcome [1] is reported as “inactive”, the outcome [2] is reported as “inactive” and the outcome [3] is reported as “inactive”. For the same compound, the outcome [4] was “inactive”, the outcome [5] was “inactive” and the outcome [6] was “inactive”. For the same compound, the luciferase signal [7] was 60 AU (inactive) and the z-score [8] was -0.86 (inactive).

For O=C1Cc2cc(CCN3CCN(c4nsc5ccccc45)CC3)c(Cl)cc2N1, the AC50 [2] was 26.4 µM (active), the AC50 [4] was 23.5 µM (active) and the z-score [8] was -0.165 (inactive).

In the case of O=[N+]([O-])c1ccc(O)c2ncccc12, the AC50 [9] is reported as 3.32 µM (active), the AC50 [3] is reported as 9.34 µM (active) and the AC50 [5] is reported as 2.95 µM (active). For the same compound, the IC50 [6] was 23.5 µM (active).

With O=C(O)c1cc(=O)[nH]c(=O)[nH]1 the outcome [1] was “inactive”, the outcome [2] was “inactive” and the outcome [9] was “inactive”. The outcome [3] was “inactive”, the outcome [4] was “inactive” and the outcome [5] was “inactive”. For the same compound, the outcome [6] was “inactive”, the inhibition ([10]; at 0.5 µM) was -8.32% (inactive) and -28.4% (inactive) and the inhibition [10, 21] was -17.9% and -11.5%. For the same compound, the inhibition [10, 22] was 16.2% and -37.9%, the inhibition [10, 23] was -31% and -23.1% and the inhibition ([11]; at 0.5 µM) was 2.38% (inactive) and -59.4% (inactive). The inhibition [11, 24] was -8.75% and -29.4%, the inhibition [11, 25] was 11.3% and -77.4% and the inhibition ([12]; at 0.5 µM) was 6.65% (inactive) and -10.7% (inactive). The inhibition [12, 26] was 8.02% and -14.5%, the inhibition [12, 27] was 1.03% and -2.03% and the inhibition ([13]; at 0.5 µM) was 9.26% (inactive) and -11.7% (inactive). The inhibition [13, 28] was 1.2% and -34.8%, the inhibition [13, 29] was -6.87% and -27.5% and the inhibition ([14]; at 0.5 µM) was 8.17% (inactive) and -25% (inactive). The inhibition [14, 22] was -0.428% and -22.3%, the inhibition [14, 23] was 15.8% and -23.2% and the inhibition [15, 30] was 11.8% and -20.6%. The inhibition ([15]; at 0.5 µM) was 7.12% (inactive) and -21.5% (inactive), the inhibition [15, 31] was 16.5% and -12.9% and the inhibition ([16]; at 0.5 µM) was 6.1% (inactive) and -13.7% (inactive). The inhibition [16, 32] was 3.75% and -11.6%, the inhibition [16, 33] was 18.5% and -10.3% and the inhibition ([17]; at 0.5 µM) was 0.676% (inactive) and -23.4% (inactive). For the same compound, the inhibition [17, 34] was 4.02% and -10.6%, the inhibition ([17]; cisplatin combination, at 5 µM) was -30.1% and 9.58% and the inhibition [17, 35] was 29.1% and 10.4%. The inhibition ([17]; single agent, at 5 µM) was 10.6% and -23.7%, the inhibition ([18]; at 0.5 µM) was 4.65% (inactive) and -11.2% (inactive) and the inhibition ([18]; cisplatin combo, at 5 µM) was 33.1% and 20.6%. For the same compound, the inhibition [18, 36] was 20.2% and -17.2%, the inhibition [18, 22] was 10.8% and 27.7% and the inhibition ([18]; single agent, at 5 µM) was -13.7% and -20.9%. For the same compound, the inhibition ([19]; at 0.5 µM) was -2.03% (inactive) and 7.29% (inactive), the inhibition [19, 37] was -9.08% and 1.78% and the inhibition [19, 38] was 1.49% and 10%. For the same compound, the inhibition ([19]; single agent, at 0.05 µM) was 0.986% and -9.64% and the inhibition ([19]; single agent, at 5 µM) was -15.6% and -9.76%.

In the case of NCCCNCCSP(=O)(O)O, the luciferase signal [7] is reported as 52 AU (inactive) and the z-score [8] is reported as 0.585 (inactive) and 0.25 (inactive).

In the case of COc1c(C)c2c(c(O)c1C/C=C(\C)CCC(=O)OCCN1CCOCC1)C(=O)OC2, the outcome [4] is reported as “inactive”, the SSMD [20] is reported as -0.00851 and the cell count [20] is reported as 7610. For the same compound, the plate-normalised HSF1 focus index [20] was 0.999 (inactive) and the z-score [8] was 1.7 (inactive).

With NC(N)=NC(N)=NCCc1ccccc1 the outcome [1] was “inactive”, the outcome [2] was “inactive” and the outcome [9] was “inactive”. For the same compound, the outcome [3] was “inactive”, the outcome [4] was “inactive” and the outcome [5] was “inactive”. For the same compound, the outcome [6] was “inactive”, the luciferase signal [7] was 40 AU (inactive) and the z-score [8] was -2.58 (inactive).

In the case of CN1CCN(c2c(F)cc3c(=O)c(C(=O)O)cn(CCF)c3c2F)CC1, the outcome [1] is reported as “inactive”, the outcome [2] is reported as “inactive” and the z-score [8] is reported as 0.245 (inactive). The inhibition ([10]; at 0.5 µM) was -3.54% (inactive), the inhibition [10, 21] was 5.98% and the inhibition [10, 22] was 2.19%. For the same compound, the inhibition [10, 23] was -16.1%, the inhibition ([11]; at 0.5 µM) was 11.6% (inactive) and the inhibition [11, 24] was -0.381%. The inhibition [11, 25] was 26.4%, the inhibition ([12]; at 0.5 µM) was 6.76% (inactive) and the inhibition [12, 26] was 8.44%. For the same compound, the inhibition [12, 27] was 5.72%, the inhibition ([13]; at 0.5 µM) was 9.66% (inactive) and the inhibition [13, 28] was -0.955%. The inhibition [13, 29] was 3.11%, the inhibition ([14]; at 0.5 µM) was 7.8% (inactive) and the inhibition [14, 22] was 7.66%. For the same compound, the inhibition [14, 23] was -16.2%, the inhibition [15, 30] was 7.04% and the inhibition ([15]; at 0.5 µM) was 5.73% (inactive). The inhibition [15, 31] was -0.678%, the inhibition ([16]; at 0.5 µM) was 5.13% (inactive) and the inhibition [16, 32] was 2.15%. The inhibition [16, 33] was 3.47%, the inhibition ([17]; at 0.5 µM) was -2.41% (inactive) and the inhibition [17, 34] was -7.17%. It also gave an inhibition ([17]; cisplatin combination, at 5 µM) of 4.75%, an inhibition [17, 35] of 34.4% and an inhibition ([17]; single agent, at 5 µM) of 1.35%. The inhibition ([18]; at 0.5 µM) was 18.3% (inactive), the inhibition ([18]; cisplatin combo, at 5 µM) was 48% and the inhibition [18, 36] was -3.02%. For the same compound, the inhibition [18, 22] was 34.2%, the inhibition ([18]; single agent, at 5 µM) was -5.57% and the inhibition ([19]; at 0.5 µM) was -0.47% (inactive). For the same compound, the inhibition [19, 37] was -8.63%, the inhibition [19, 38] was 1.43% and the inhibition ([19]; single agent, at 0.05 µM) was 8.93%. It also gave an inhibition ([19]; single agent, at 5 µM) of 2.13%.

For CC(=O)c1ccc2c(c1)N(CCCN(C)C)c1ccccc1S2, the luciferase signal [7] was 32 AU (inactive) and the z-score [8] was -0.995 (inactive).

With CCN(C)C(=O)Oc1cccc([C@H](C)N(C)C)c1 the outcome [1] was “inactive”, the outcome [4] was “inactive” and the z-score [8] was 0.825 (inactive).

For CC(=O)NCCCS(=O)(=O)O, the outcome [9] was “inactive”, the outcome [3] was “inactive” and the outcome [6] was “inactive”. The luciferase signal [7] was 52 AU (inactive).

For O=C(O)CN(CCN(CC(=O)O)CC(=O)O)CCN(CC(=O)O)CC(=O)O, the z-score [8] was 4.38 (active).

With CCCN(CCC)CCc1cccc2c1CC(=O)N2 the luciferase signal [7] was 48 AU (inactive) and the z-score [8] was 0.47 (inactive).

Reference: PubChem BioAssay
